Results published in PubChem BioAssay AID488839 (Broad Institute, 2010).
The whole screen tested about 330,000 compounds, of which about 35 (0.01%) were called active.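 How the source made its calls: active means highest replicate inhibition of at least 50% and at least 75% of replicates reaching 50%; inconclusive means only one of the two criteria met; inactive means both criteria failed.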 These entries were drawn from the full list.

molecular target: Cyclin-dependent kinase 5 (Homo sapiens) + Cyclin-dependent kinase 5 activator 1 (Homo sapiens) (UniProt Q00535+Q15078); experiment: CDK5/p35 phosphotransfer blockade – biochemical, single concentration, primary screen (AID 488839); details: Recombinant CDK5/p35, ADP-Glo luminescence, 60 min; at 10 µM; stronger effect = higher value;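 further: plate controls were DMSO neutral control for no effect and GW8510 at 10 µM for full effect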
Sequence (Q00535 whole entry, looked up): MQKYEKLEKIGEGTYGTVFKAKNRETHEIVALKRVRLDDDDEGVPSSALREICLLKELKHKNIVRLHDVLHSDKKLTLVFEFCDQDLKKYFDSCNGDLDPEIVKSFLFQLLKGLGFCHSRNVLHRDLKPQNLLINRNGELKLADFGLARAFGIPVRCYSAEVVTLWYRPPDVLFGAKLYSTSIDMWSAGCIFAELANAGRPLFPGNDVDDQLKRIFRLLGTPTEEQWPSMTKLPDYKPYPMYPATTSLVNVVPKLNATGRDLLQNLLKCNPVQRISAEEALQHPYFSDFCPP
Sequence (Q15078 whole entry, looked up): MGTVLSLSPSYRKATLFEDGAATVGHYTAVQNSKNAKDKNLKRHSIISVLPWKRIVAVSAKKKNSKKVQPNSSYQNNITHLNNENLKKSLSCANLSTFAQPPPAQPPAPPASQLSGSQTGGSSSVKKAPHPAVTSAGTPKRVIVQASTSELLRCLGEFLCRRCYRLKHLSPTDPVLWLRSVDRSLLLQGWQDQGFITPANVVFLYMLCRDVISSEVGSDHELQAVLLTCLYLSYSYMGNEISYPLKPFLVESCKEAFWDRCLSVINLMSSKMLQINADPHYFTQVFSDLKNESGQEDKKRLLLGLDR

Compound | inhibition
COc1ccc(-c2csc3nc(-c4ccccc4F)oc(=O)c23)cc1OC | -0.745% (inactive)
CCCN1CNC(=S)N(CCc2ccccc2)C1 | 0.897% (inactive)
OCc1n[nH]c(CO)n1 | -0.355% (inactive)
CC(C)COC(=O)n1c(=O)oc2ccc(S(=O)(=O)N3CCCCC3)cc21 | -6.42% (inactive)
COc1ccc(NC(=O)CC2C(=O)NC3CCCCC3N2C(=O)c2ccc(F)cc2)cc1 (stereo unspecified) | 0.318% (inactive)
CN(CC(=O)Nc1ccc(F)cc1)CC(=O)N1CCCCC1 | 1.08% (inactive)
Cc1coc2c(O)cc3c(c12)OC1(N2CCCCC2)C(=O)NCCCC31 (stereo unspecified) | -0.717% (inactive)
CCCCN1C(=O)C(C)=C(C)C1OCCc1ccc(OC)c(OC)c1 (stereo unspecified) | 1.7% (inactive)
N/C(=N\OC(=O)Nc1ccccc1)c1ccno1 | -1.08% (inactive)
Cc1c2cnn(-c3ccccc3)c(=O)c2c(C)n1CCCC(=O)N1CCN(C)CC1 | 0.518% (inactive)
COc1ccccc1NC(=O)CSc1nnc(-c2ccoc2C)n1CCc1ccccc1 | -0.569% (inactive)
COc1ccccc1NC(=O)c1ccc(N2CC3CC(C2)c2cccc(=O)n2C3)c(NC(=O)c2cccnc2)c1 (stereo unspecified) | -1.98% (inactive)
CC1C(C)N(C(=O)CCl)c2ccccc2N1C(=O)CCl (stereo unspecified) | 1.01% (inactive)
C[C@H](NC(=O)C1CC(=O)N(c2ccc3c(c2)OCO3)C1)C(=O)NCc1ccco1 (stereo partly specified) | -0.436% (inactive)
CCc1n[nH]c(=S)n1/N=C/c1c[nH]c2ccc(Br)cc12 | 2.39% (inactive)
COC(=O)Cc1ccc(OCC(=O)NC2CCCC2)cc1 | 0.995% (inactive)
O=C(Nc1c2c(nn1-c1ccc(F)cc1)CS(=O)C2)C12CC3CC(CC(C3)C1)C2 (stereo unspecified) | -0.258% (inactive)
Cc1cccc(C(=O)NCc2nnc(SC(C)C(=O)Nc3nnc(C)s3)n2C)c1 (stereo unspecified) | 1.14% (inactive)
COc1ccc(Cl)cc1NC(=O)COC(=O)C(CC(C)C)N1C(=O)C2CC=CCC2C1=O (stereo unspecified) | -0.94% (inactive)
CCOC(=O)c1ccc2[nH]c(C)c(CN3CCN(C)CC3)c(=O)c2c1 | -4.67% (inactive)
COc1ccc(OC)c(NC(=O)CN(Cc2ccc(Cl)cc2)S(C)(=O)=O)c1 | 0.423% (inactive)
O=C(CSc1nnc(SCc2ccc(Cl)cc2)s1)N/N=C/c1ccccc1Cl | -1.05% (inactive)
O=S(=O)(NCCSc1ccccn1)c1ccc(Cl)cc1 | 0.39% (inactive)

Compound | inhibition
O=C(C1CCN(C2CCN(Cc3ccc4cc(F)ccc4n3)CC2)CC1)N1CCCC1 | 0.175% (inactive)
COc1ccc(C(=O)Cn2nnc(-c3ccc(N4CCOCC4)cc3)n2)cc1OC | -3.2% (inactive)
COC(=O)c1c(NC(=O)c2c(Cl)cnn2C)sc(C)c1C | -2.29% (inactive)
O=c1[nH]c2ccc(S(=O)(=O)N3CCCC3)cc2[nH]1 | -0.663% (inactive)
CCOc1ccc(OCCSc2nc3ccccc3n2CC(=O)O)cc1 | 0.306% (inactive)
Cc1nc(-c2nnc(SCC(=O)Nc3cc(C(F)(F)F)cc(C(F)(F)F)c3)n2C)cs1 | -0.227% (inactive)
CCCCCCCC(=O)OC(CN1CCCCCC1)CN1CCCC1=O (stereo unspecified) | 0.855% (inactive)
CC(CC(=O)Nc1ccc(F)cc1F)S(=O)(=O)c1ccc2c(c1)NC(=O)CO2 (stereo unspecified) | 0.798% (inactive)
COc1ccccc1NC(=O)C1CCCN(c2cc(C)nc3ncnn23)C1 (stereo unspecified) | 0.792% (inactive)
Cc1cccc(C)c1NC(=O)CNC(=O)C1CCCC1 | 0.783% (inactive)
Cc1ccc(Nc2cc(=O)n(C3CCCCC3)c(=O)[nH]2)cc1C | -0.561% (inactive)
CC(C)NC(=O)COCc1cc(-c2ccc3c(c2)OCO3)on1 | -3.05% (inactive)
CC(=O)Nc1ccc(OC(=O)COc2ccc(Br)cc2)cc1 | -1.45% (inactive)
CCCNC(=O)c1c(Cl)cnn1-c1ccc(C)cc1 | -0.745% (inactive)
Cc1noc(C)c1NC(=O)Nc1ccc2c(c1)C(=O)N([C@H](C)CO)C[C@H](C)[C@@H](CN(C)S(=O)(=O)c1cn(C)cn1)O2 | 0.62% (inactive)
O=C(CCc1nnc2ccc(NCc3ccco3)nn12)Nc1cc(F)ccc1F | 0.605% (inactive)
O=C(O)Cn1c(Cc2ccccc2)nc2ccccc21 | -0.592% (inactive)
COc1ccc(C2OC(=O)CC2C(=O)NC(C)C)cc1 (stereo unspecified) | -11.3% (inactive)
O=C(CC1Nc2ccccc2NC1=O)Nc1ccccc1 (stereo unspecified) | 1.13% (inactive)
CCCCCCSc1ccc([C@@H]2[C@@H]3C(=O)N(CC)C(=O)[C@@H]3[C@]3(C(=O)OC)CCCCN23)cc1OC | -6.06% (inactive)
Cc1ccccc1NS(=O)(=O)CCCCC(Cl)(Cl)Cl | -0.0868% (inactive)
O=C(COc1coc(CN2CCN(c3ccccc3F)CC2)cc1=O)N1CCc2ccccc21 | 0.232% (inactive)
COc1ccc(Cl)cc1NC(=O)CN(C)CC(=O)Nc1ccc2c(c1)OCO2 | 1.26% (inactive)

Compound | inhibition
O=Cc1c(N2CCN(c3cccc(Cl)c3)CC2)nc2ccccn2c1=O | -1.83% (inactive)
CN1CCN(S(=O)(=O)c2ccc(N3CCN(S(=O)(=O)c4cccs4)CC3)nc2)CC1 | -0.333% (inactive)
CCC(C)c1ccccc1N1CC(C(=O)N2CCN(S(=O)(=O)c3ccc(F)cc3)CC2)CC1=O (stereo unspecified) | 0.723% (inactive)
CC(C)[C@H](NC(=O)N1CCn2c1nc1ccccc12)C(=O)NC1CC1 | 2.48% (inactive)
COc1cc(C(=O)N2CCN(S(=O)(=O)c3ccc(C(C)C)cc3)CC2)ccc1OCC(=O)N1CCOCC1 | -0.998% (inactive)
Cc1cccc(NC(=O)c2ccc(OCC(=O)NCc3ccccc3)cc2)c1C | 0.801% (inactive)
Cc1nc2c(-c3ccc(F)cc3)c(C)nn2c(C)c1CCC(=O)NCc1ccco1 | -0.00338% (inactive)
CCc1ccc(C(=O)CSc2nnc(C)c(=O)[nH]2)cc1 | -0.74% (inactive)
Cc1cc(C)cc(Oc2nc3c(C)cccn3c(=O)c2/C=C(\C#N)C(=O)NC2CCS(=O)(=O)C2)c1 (stereo unspecified) | 0.399% (inactive)
CC(C)[C@H](NC(=O)N1CCn2c1nc1ccccc12)C(=O)NCCc1ccccc1 | 1.82% (inactive)
COC(=O)c1ccccc1NC(=O)C1CCN(S(=O)(=O)c2cc(OC)ccc2OC)CC1 | 0.427% (inactive)
N#Cc1ccc(C(=O)Nc2nc(-c3cccs3)c(C(=O)C(F)(F)F)s2)cc1 | -1.16% (inactive)
O=C(Cn1nc(Cc2cccnc2)c2ccccc2c1=O)NCC1CCCO1 (stereo unspecified) | -0.846% (inactive)
CCOC(=O)Cc1c(C)nc2c(C#N)c(C)nn2c1C | -2.18% (inactive)
CC(C)CCN(C(=O)c1csnn1)C(C(=O)NC1CCCC1)c1ccccc1 (stereo unspecified) | 0.702% (inactive)
COCc1c(N)c(C)nc(Cl)c1C#N | 11.1% (inactive)
O=C(Cn1nc(C(=O)O)c2ccccc2c1=O)Nc1ccc(F)cc1 | 0.796% (inactive)
CCC(C)(C)NC(=O)C(c1ccc(OC)cc1)N(C(=O)CCC(=O)Nc1cc(C)on1)c1ccc(OC)cc1OC (stereo unspecified) | -0.155% (inactive)
CCSc1ccccc1C(=O)NCc1ccc(OC)cc1 | 0.696% (inactive)
COc1ccc(OC)c(/C(C)=N\NC(=O)c2cc3cc(Cl)ccc3n2C)c1 | 0.107% (inactive)
CS(=O)(=O)N(CC(=O)N1CCCCCC1)c1cccc(Cl)c1Cl | 0.703% (inactive)
CCOc1ccc(C(=O)NC2CCN(CC(=O)NCc3cccs3)CC2)cc1 | 1.1% (inactive)
CC(C)CCNC(=O)C1CCCN(S(=O)(=O)c2ccc(F)cc2)C1 (stereo unspecified) | -0.29% (inactive)

Compound | inhibition
COc1ccc(-c2nc3n(c(=O)c2C#N)CCS3)c(OC)c1 | 0.425% (inactive)
CC(Sc1nnnn1C)C(=O)NC(=O)NC1CCCCC1 (stereo unspecified) | -1.1% (inactive)
CCc1c(C)nc2c(-c3ccccc3)c(C)nn2c1Nc1ccc(NC(C)=O)cc1 | 0.169% (inactive)
CCN(C(=O)COC(=O)c1ccccc1O)c1cccc2ccccc12 | -1.97% (inactive)
COc1cccc(CC2(CO)CCCN(Cc3ccc(OC(F)F)cc3)C2)c1 (stereo unspecified) | 0.552% (inactive)
Cc1ccc(C2SCC(=O)N2c2ccccc2)cc1 (stereo unspecified) | 0.449% (inactive)
COC(=O)Nc1ncc(CN2C(=O)c3ccccc3C2=O)s1 | 0.873% (inactive)
CCC(C)NC(=O)Cn1nc(C(F)(F)F)c2c1CCC2 (stereo unspecified) | -1.07% (inactive)
Cc1ccc(C)c(NS(=O)(=O)c2cc(Br)cnc2N)c1 | -0.401% (inactive)
CSCCC(NS(=O)(=O)c1ccccc1F)C(=O)N1CC=C(c2ccccc2)CC1 (stereo unspecified) | 0.0413% (inactive)
CCCCCCCC[n+]1cccc(C(=O)N2c3c(nc(N)[nH]c3=O)NC(C)C2C)c1 (stereo unspecified) | -4.49% (inactive)
CC(OC(=O)Cc1ccc(F)cc1)C(=O)N1CCc2ccccc21 (stereo unspecified) | -7.94% (inactive)
O=C(O)/C(=C/c1cccnc1)NC(=O)c1ccccc1 | 1.62% (inactive)
O=C(O)CN1C(=O)CC(Cc2ccccc2)C1=O (stereo unspecified) | -1.35% (inactive)
CC(Nc1ccccc1)c1cccnc1 (stereo unspecified) | -1.25% (inactive)
Cc1nc2nc(COc3ccccc3)[nH]n2c(=O)c1Cc1ccccc1 | -2% (inactive)
Cc1csc(OCC(=O)Nc2ccc(C)c(C)c2)n1 | -0.147% (inactive)
CCS(=O)(=O)c1ccc(C(=O)NC)c(Cl)c1Cl | -2.96% (inactive)
CCc1cccc(C)c1N(C(=O)Cn1c(CO)nc2ccccc21)C(C)COC (stereo unspecified) | -0.226% (inactive)
O=c1c2ccccc2ccc2ccc(P(=O)(O)O)cc12 | 1.94% (inactive)
CCC(C)N(C(=O)Cn1nc(C)c([N+](=O)[O-])c1C)C1CCS(=O)(=O)C1 (stereo unspecified) | -0.0593% (inactive)
Cc1c(CCO)c(=O)[nH]n1C(=O)c1c(F)cccc1F | 0.283% (inactive)
